Pf growth 96h – Primary qHTS for delayed death inhibitors of the malarial parasite plastid, 96 hour incubation; P. falciparum luciferase reporter growth, 96 h; 320,000 compounds, 6.9% hits; Potency, µM (series often up to 28.7 µM), for the others: at the top dose activity change, negative = inhibition, hits mostly inhibitors; further: potency means the concentration at half of the fitted maximal effect
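Compounds incubated with erythrocytes infected by luciferase-expressing P. falciparum (2% hematocrit, 0.05% parasitemia final) for 96 hours, 37 C in 5% CO2. Growth inhibition scored as decreased luciferase luminescence.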
HCV inh – qHTS Assay for Inhibitors of Hepatitis C Virus (HCV); Huh7.5.1 HCVcc-Cre infection, luciferase reporter, 44 h; Potency, µM (doses to about 41.8 µM), for the others: at the top dose activity change, negative = inhibition, usual class: inhibitors; 340,000 compounds, 3.4% hits; further: potency means the concentration at half of the fitted maximal effect
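Antiviral activity was scored by luciferase reporter output from cells infected with HCVcc-Cre (~0.5 moi) in presence of compound, 44 h infection period, cells seeded 1,000/well 4 h prior.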
HCMV antiviral – qHTS Assay for inhibitors of the human cytomegalovirus (HCMV); 410,000 compounds, 4.5% hits; activity change, negative = inhibition, % at 57.5 µM; HFF cells, HCMV-luciferase reporter, 72 h; hits give low values; in the data active means activity change below about -60%; inconclusive means no clear call, values can overlap the other calls; inactive means above about -39%
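Human foreskin fibroblasts infected with luciferase-reporter HCMV at MOI 1 PFU/cell, compounds at two doses. Luciferase measured 72 h post infection; normalized to buffer-only basal and Salinomycin (10uM) controls.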
Pf growth 48h – Primary qHTS for delayed death inhibitors of the malarial parasite plastid, 48 hour incubation; Potency, µM (top dose mostly 28.7 µM), without a hit: at the top dose activity change, negative = inhibition, actives largely listed as inhibitors; P. falciparum luciferase growth in erythrocytes, 48 h; 310,000 compounds, 5.9% hits; further: potency means the concentration at half of the fitted maximal effect
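Cell-based growth assay: transgenic P. falciparum expressing firefly luciferase, cultured in red cells within RPMI 1640 containing 0.5% w/v Albumax, 24 mM bicarbonate and gentamycin. A drop in luciferase activity indicates inhibition.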
Starred values were filed as active, the others as inactive; ? = inconclusive; . = no result shown; [ ] = another dose, or the depositor's remark. Sampled rows, rich in hits. Any-hit rate of the full collection: about 13%. Unless noted, the call rests on the fitted dose curve; in most records, active means well fitted inhibition curve with a large enough effect; inconclusive means small, poorly fitted or top-dose-only effect, or another doubt; inactive means no such curve, though single readings can be large or run the other way. On the % scale 0 is the no-effect control and ±100 the full control effect.

SMILES	Pf growth 96h	HCV inh	HCMV antiviral	Pf growth 48h
COc1ccc(OC)c(NC(=O)C(Cc2ccccc2)NS(=O)(=O)c2ccc3c(c2)CCC(=O)N3)c1 (configuration not stated)	.	.	1	.
COc1cccc(NC(=O)c2c(C)nn(-c3ccccc3)c2Cl)c1	4.7µM*	-24%	-1	32%
CCCCC(=O)Nc1ccc(C(N)=O)cc1	.	29%	39	7%
Cc1oc(-c2cccc(Cl)c2)nc1CSc1nncn2c1cc1occc12	.	.	-7	.
O=C1NC(c2ccccc2)(c2ccccc2)C(=O)N1CNc1ccccn1	.	.	-10	.
Cc1ccc(C)c(Cn2c(=O)n(CCCCCC(=O)NCc3ccc4c(c3)OCO4)c(=O)c3sccc32)c1	.	.	-7	.
C#CCOn1c(-n2nc(C)cc2C)nc2ccccc2c1=O	?	23%	26	3%
CC(=O)c1c(C)[nH]c(C(=O)Nc2cc(S(=O)(=O)N3CCCCC3)ccc2C)c1C	13µM*	?	-5	13µM*
O=C(CSc1c[nH]c2ccccc12)N1CCCc2ccccc21	-6%	-30%	1	-29%
COc1cccc(OCCCn2c(-c3ccc(Cl)cc3)nc3ccccc3c2=O)c1	.	.	16	.
COc1ccc(-c2csc(NC(=O)Cc3ccccc3F)n2)cc1OC	?	10µM*	?	-12%
CN(C)c1ccc(CNC(=O)c2cnc(N3CCN(Cc4cccc(C(F)(F)F)c4)C3=O)o2)cc1	.	.	-14	.
COc1ccc2nc(-c3ccccc3)cc(C(=O)OCC(=O)N3CCCCC3)c2c1	?	?	-62*	12µM*
CON(C)S(=O)(=O)c1ccc2c(c1)N(Cc1ccc(C)cc1)C(=O)C1CCCN21 (configuration not stated)	0.83µM*	-23%	-31	?
COc1cc(-c2cc(-c3ccc(O)cc3)nc(N)c2C#N)ccc1O	5.9µM*	?	-70*	?
CC(C)c1cc(NC(=O)CCl)on1	?	-2%	-11	3.3µM*
Cc1ccc(-n2c(=O)c3sc4ccccc4c3n(C)c2=O)cc1F	.	.	-15	.
Cc1ccccc1Nc1ccc2nonc2c1[N+](=O)[O-]	6.6µM*	-1%	-32	12%
COc1ccc(CN2C(=O)CS/C2=N/N=C/c2ccccc2)cc1	11%	13µM*	53	-2%
COc1cc(C(=O)NC(C)Cc2ccccn2)ccc1OC1CCN(C(C)=O)CC1 (configuration not stated)	40%	-2%	-14	-17%
Cc1cccc(COCC(CC(C)C)N2CCN(C(=O)c3ccc(C(F)(F)F)cc3)CCC2=O)c1 (configuration not stated)	?	?	26	10µM*
CC(C)(O)[C@@H]1CC(=O)[C@]2(C)[C@H](CC[C@@]3(C)[C@H](c4ccoc4)OC(=O)[C@H]4O[C@]432)[C@@]1(C)/C=C\C(=O)O	40%	4%	-12	46%
COc1ccc(CCNC(=O)C23CN(Cc4ccccc4)CC2C(c2cccc([N+](=O)[O-])c2)=NO3)cc1 (configuration not stated)	?	-26%	28	?
CCOC(=O)c1cc(CC)sc1NC(=O)C1CC1	.	11µM*	14	-17%
CN(Cc1ccccc1)C(=O)c1cccc(N2C(=O)C3CC=CCC3C2=O)c1 (configuration not stated)	-7%	-4%	?	-11%
SMILES	Pf growth 96h	HCV inh	HCMV antiviral	Pf growth 48h
COc1cc(OC)cc(C(=O)N[C@H](C(=O)Nc2nc(-c3ccc(F)c(F)c3)cs2)C(C)C)c1	-50%[5.75 µM]	?	-23	13µM*
Cn1nnc(NC(=O)c2ccc(C(C)(C)C)cc2)n1	0%	3%	19	9.3µM*
CC(/C=C/c1ccccc1)=N\NC(=O)c1cc(C)[nH]n1	?	14µM*	?	-8%
CCOc1ccc(C(O)(c2ccccc2)C(CN2CCCC2)c2ccccc2)cc1 (configuration not stated)	121%	-23%	?	12µM*
N#Cc1c(N2CCN(c3ccc(F)cc3)CC2)nc(N)c2c(N)nc3c(c12)CC(=O)N3C1CC1	2.6µM*	?	-35	0.93µM*
CCOc1ccc(-c2n[nH]c(C)c2Oc2ccc(OC)cc2)c(O)c1	.	11µM*	-18	13µM*
COc1cc(C(=O)N(C)CCOc2ccccc2)ccc1OCC(=O)Nc1cccc(C(F)(F)F)c1	-9%	2.8µM*	-69*	-20%
CCC(C)NC(=O)c1cn(CC)c2ccc(S(=O)(=O)N3CCCCCC3)cc2c1=O (configuration not stated)	13µM*	-3%	-40	?
CN(C(=O)CSc1ccc(S(=O)(=O)N2CCCCC2)cn1)c1ccccc1	12µM*	-9%	8	?
O=C(COc1ccc(Cl)cc1Cl)N/N=C/CCc1ccccc1	86%	17%	?	10%
C[C@]12C=CC(=O)C=C1CC[C@@H]1C2C(O)C[C@@]2(C)C1CC[C@]2(O)C(=O)COC(=O)CCC(=O)NC(CC(=O)O)C(=O)O (some centres not stated)	-10%	24%	104	-7%
Cn1cccc1/C=N/NC(N)=S	?	1%	-4	9%
COc1ccccc1C(c1nnnn1Cc1ccco1)N1CCN(c2cccc(C)c2C)CC1 (configuration not stated)	?	13µM*	-27	3.3µM*
COc1cccc(C2C(=O)N(C3CCCCC3)CC(=O)N2CCc2ccc(OC)c(OC)c2)c1 (configuration not stated)	.	.	105	.
CCCCN(CC)C(=O)Cn1c(=O)n(-c2ccc(OCC)cc2)c(=O)c2c3c(sc21)CCC3	.	.	-6	.
COc1ccc2c(CNC3CCCC3)c(C(=O)O)n(Cc3ccccc3C)c2c1	.	.	2	.
COc1cc(/C=C(\C#N)c2ccccn2)ccc1OCc1ccc(Cl)cc1	5.2µM*	?	-22	6.6µM*
CCC/C(O)=C1\C(=O)CCCC1=NCCc1ccc(OCC)c(OCC)c1	162%	?	-5	?
CCOc1ccc(CNC(=O)c2cc3oc4ccccc4c3n2C)cc1	.	-14%	-83*	12%
CCc1cnc2c(c1SC(C(C)=O)C(=O)N(C)C)c(=O)n(C)c(=O)n2C (configuration not stated)	.	.	-24	.
Oc1ccc(Nc2nccc3[nH]c(-c4ccccc4)cc23)cc1	.	.	-1	.
COCCn1c(/C=C/c2ccccc2)nc2ccccc21	3%	33%	6	31%
CC(=O)CCc1c(C)nc2ccc(C)cc2c1Cl	?	-12%	-80*	5%
COc1ccc(-c2csc(N3CCC(C(N)=O)(N4CCCCC4)CC3)n2)cc1	-1%	?	-81*	?
CCOC(=O)c1sc(=S)n(C)c1NC(=O)c1ccc(C(C)(C)C)cc1	-30%	-18%	-73*	?
CC1S/C(=C(\C#N)C(=O)NCc2ccco2)N(c2ccc(F)cc2)C1=O (configuration not stated)	108%	4%	-97*	1%
O=C(CNc1ccccc1)N/N=C/c1ccc([N+](=O)[O-])o1	2.6µM*	?	-82*	3.7µM*

Screens deposited in PubChem BioAssay by National Center for Advancing Translational Sciences (NCATS).
